Test results: PubChem BioAssay
The source made the active and inactive calls. How the calls were made is not given here.

molecular target: Pantothenate synthetase (Mycobacterium tuberculosis (strain ATCC 25618 / H37Rv)) (UniProt P9WIL5); test: Recombinant Mtb pantothenate synthetase (PanC) inhibitors, coupled enzyme, confirmatory (AID 375); settings: coupled enzyme assay; at 10 µM, active compounds read high;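 further: 0% = full reaction with vehicle and 100% = no enzyme background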
Sequence (P9WIL5 whole entry, looked up): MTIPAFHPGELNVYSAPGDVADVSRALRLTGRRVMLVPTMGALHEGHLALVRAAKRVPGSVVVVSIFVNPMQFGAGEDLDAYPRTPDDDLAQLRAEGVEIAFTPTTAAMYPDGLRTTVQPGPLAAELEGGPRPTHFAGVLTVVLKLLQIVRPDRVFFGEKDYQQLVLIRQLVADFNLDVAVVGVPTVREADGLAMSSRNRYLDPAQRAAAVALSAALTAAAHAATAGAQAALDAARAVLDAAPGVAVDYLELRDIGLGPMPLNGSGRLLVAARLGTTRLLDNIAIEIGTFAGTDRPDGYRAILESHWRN

SMILES | inhibition
O=C(NCC1CCCCN1)c1cc(OCC(F)(F)F)ccc1OCC(F)(F)F (stereo not drawn) | 3% (inactive)
Cn1c(SCc2ccccc2)nnc1C1CCCNC1 (stereo not drawn) | 0% (inactive)
O=c1c2[nH]c3cccc(Cl)c3c2ncn1CCN1CCCCC1 | 6% (inactive)
CC(C)N(C(=O)COC(=O)c1ccc(O)cc1)C(C)C | 1% (inactive)
COc1nc(-c2ccc(Cl)cc2)ccc1-c1noc(-c2ccncc2)n1 | 4% (inactive)
COCCn1cc(C(=O)c2ccccc2OCC(=O)Nc2cc(C)on2)cc(C#N)c1=O | 0% (inactive)
O=C(Nc1ccc(N2C(=O)C3C4C=CC(C4)C3C2=O)cc1)Nc1nncs1 (stereo not drawn) | 5% (inactive)
COc1cc2c(cc1OC)-c1nnc(C)n1C1(CCCC1)C2 | 0% (inactive)
COc1ccc(N2C(=O)CC(NC3CC3)C2=O)cc1 (stereo not drawn) | 0% (inactive)
CCOC(=O)Cc1cc(=O)n2[nH]c(C)c(-c3ccc(OC)cc3)c2n1 | 6% (inactive)
COCCOC(=O)c1c(C)oc2ccc(NS(=O)(=O)c3ccc(F)cc3)cc12 | 3% (inactive)
O=C1c2ccccc2C(=O)N1CNc1ccccc1 | 0% (inactive)
CCC(=O)N1CCNC(=O)C1CC(=O)Nc1ccc(C)c(Cl)c1 (stereo not drawn) | 0% (inactive)
CC(=O)/C(C[N+]1(C)CCCCC1)=N\O | 3% (inactive)
COCCSc1ccccc1C(=O)Nc1cc(C)on1 | 5% (inactive)
CCc1cc2c(=O)n(C(C)C(=O)OC3CCCCC3)cnc2s1 (stereo not drawn) | 0% (inactive)
CCC(C)(C(=O)NC1CCCCC1)N(CC1CCCO1)C(=O)c1ccccn1 (stereo not drawn) | 0% (inactive)
COc1cc(NC(=O)Nc2cccc(C(C)=O)c2)cc(OC)c1OC | 0% (inactive)
CCn1nc(C(=O)OCC(=O)N2CCc3ccccc32)c2ccccc2c1=O | 7% (inactive)
COc1ccc(C2=CC(=O)OC3(CCCCC3)O2)cc1 | 0% (inactive)
CC1CCN(CC(O)COC2CCC(C(C)(C)C)CC2)CC1 (stereo not drawn) | 0% (inactive)
CCn1c(C(=O)N2CCCC(C(=O)NCCCc3ccccc3)C2)cc2sccc21 (stereo not drawn) | 0% (inactive)
Cc1ccc(-n2ncc3c(=O)n(CC(=O)N4CCCc5ccccc54)cnc32)cc1C | 4% (inactive)
